Over roughly 33,000 sequences, “E-score (-0.5 to 0.5)” has its median near -0.011; the highest 2% begin near 0.28. Only a selection was taken, and the highest values are over-represented in it overall.
target: T1, Gcr1 (UniProt P07261); assay: PBM E-score (8-mer binding enrichment) (E-score (-0.5 to 0.5)); higher = stronger / more preferred TF binding; details: protein concentration: 100 nM; construct: GST-full length
T1 sequence: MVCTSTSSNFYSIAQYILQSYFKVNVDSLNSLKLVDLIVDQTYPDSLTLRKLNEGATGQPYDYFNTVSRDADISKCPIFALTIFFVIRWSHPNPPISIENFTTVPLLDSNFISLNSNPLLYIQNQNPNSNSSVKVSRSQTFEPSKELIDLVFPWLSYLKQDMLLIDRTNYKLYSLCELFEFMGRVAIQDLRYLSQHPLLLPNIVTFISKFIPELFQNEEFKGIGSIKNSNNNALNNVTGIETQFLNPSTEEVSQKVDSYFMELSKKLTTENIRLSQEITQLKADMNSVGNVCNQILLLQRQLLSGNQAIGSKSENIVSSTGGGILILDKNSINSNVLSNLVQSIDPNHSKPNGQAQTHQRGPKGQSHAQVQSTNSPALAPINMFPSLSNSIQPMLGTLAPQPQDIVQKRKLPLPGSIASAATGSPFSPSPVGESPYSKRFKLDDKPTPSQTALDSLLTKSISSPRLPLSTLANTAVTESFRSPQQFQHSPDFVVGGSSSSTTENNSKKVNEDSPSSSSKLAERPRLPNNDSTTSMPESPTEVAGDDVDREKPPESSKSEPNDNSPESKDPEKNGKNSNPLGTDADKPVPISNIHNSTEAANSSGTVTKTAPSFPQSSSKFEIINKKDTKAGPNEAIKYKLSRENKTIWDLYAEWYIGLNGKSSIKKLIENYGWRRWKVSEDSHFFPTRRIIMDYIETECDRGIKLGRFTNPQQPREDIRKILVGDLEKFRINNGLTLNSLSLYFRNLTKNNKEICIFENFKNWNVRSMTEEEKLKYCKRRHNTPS
Description: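 Universal 'all 10-mer' protein binding microarrays (Agilent AMADID 015681) probed with GST-tagged S. cerevisiae TFs (full-length or DBD) made by in vitro transcription/translation (PURExpress), about 100-200 nM. Bound TF was detected with fluorescent anti-GST. Each ungapped 8-mer (which stands for itself and its reverse complement) is scored by the PBM enrichment score (E-score), a modified Wilcoxon-Mann-Whitney statistic from -0.5 to +0.5, computed with the Universal PBM Analysis Suite. Scale: above 0.35 generally sequence-specific binding.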

Sequence	PBM E-score
AGCGTCCT	0.426
AGCGAGCA	-0.108
AACGAAGC	0.00062
GCTGTAGA	-0.0143
AACGAGGG	0.0827
ACGGAGGC	-0.00955
CTACTATA	0.282
ACGTGTTA	-0.0746
AGGCAATC	-0.245
CCGAACTC	-0.0172
TCTGCCAA	0.00421
AGGAAGTG	0.213
AACTGTAC	-0.166
CTGGATGC	0.425
AGCTTCAG	-0.19
ACATCCGA	-0.104
GCGTCTCA	0.146
CCCATTTC	-0.0272
CGGTATCC	0.282
CCACTAAC	0.21
CATACGCA	0.0448
CGCAGTTA	0.15
CGGATCCG	0.212
CGTAGAAG	0.275
AATGGAAT	0.301
GGTTCCAC	0.305

Sequence	PBM E-score
AATACCGA	0.0609
TCCAAACA	0.135
ATGTTCCG	-0.119
ACCATTTA	0.0518
ACCGGAGG	-0.09
AATGAGTA	0.143
ACGGGGTA	0.129
AATTTTTG	0.1
CAGAAGCC	0.306
GATGGCCA	-0.214
CGGATCCC	0.341
CAATGGGG	0.00495
CCACAAAG	0.16
GAATTCCA	0.369
GGGAGCCA	0.387
AATGCCAA	0.042
CGAGCCCA	-0.119
CCTGAGAG	-0.131
ACGCATCC	0.311
CAAGCAGC	0.324
CTCTCGCA	0.0115
CAAAGGAA	0.104
ATGGCGCC	0.343
ACTCTAAC	0.00366
CCTATTTA	0.247
CATTACAG	-0.0702

Sequence	PBM E-score
AGCATTCG	-0.235
ATCATCCG	-0.191
GGTGCTGA	0.335
GTTCCTTA	0.0517
GCTTCTCA	0.299
CTGGTTCC	0.34
ACATTACA	0.178
GCTTCCAA	0.443
ATCGGATA	0.0757
AGAAAAAC	0.134
CGGCAGAC	-0.254
GCAGCTGA	0.336
AGTAGCAC	0.287
AACATCCA	0.193
CAAGCCCA	-0.244
CGAGCCTC	-0.0914
ATACAGGC	0.223
CTACGAAG	0.0785
AAATGGTT	0.0753
GTATGCGA	0.291
GCATCAAC	0.15
CGCATCGA	0.0887
CCACCCAC	-0.0236
CACCAGTC	-0.02
GCGGCGGA	0.0513
CGAGACAG	-0.0925

Sequence	PBM E-score
AGATTGTA	-0.193
AACAGTGC	-0.142
AATGGTGC	0.208
GTCAGGTA	0.091
GGTCGGAC	-0.206
CATGCTAC	-0.123
AACATCCG	0.164
ACGGTAGA	0.138
ATTCCTGC	0.048
CGGGATGC	0.332
CGGATTGA	-0.116
CCGGAACG	-0.0389
AATTTACT	0.155
CTGGAATC	0.407
ATGGAATC	0.29
AAAAGGAC	0.0425
AACCATCG	-0.148
AGCCCCGA	-0.108
CGGGGTGC	0.226
CTGCTTCC	0.177
CCGCTCAG	0.0454
GGACGCAC	0.127
ACAGCTTG	-0.199
CAACCAAC	-0.102
CATGCCGA	0.041
CCGAGTCA	-0.25

Sequence	PBM E-score
CCAGAAGC	0.357
ACTTAACC	-0.196
CCGGGACA	-0.0293
CGGGAAGA	0.0397
GCCAAAAA	0.288
GGGGTCCA	0.0846
ACTATTTA	0.293
CCCCTCAA	-0.118
CTCCAGCC	-0.183
CAAGCCTC	-0.0336
ATTGCCGA	-0.127
AGGGCTTA	-0.262
AGTCTGTA	-0.152
GAGAACCC	-0.162
ACAAGCTA	-0.0171
TAAGCCAA	0.0672
GAGCCGTA	0.0183
CGATCCAA	0.0146
ATCGATCC	-0.0388
ATATTTGA	0.0958
CGCCCCGA	-0.0435
GAGCGTCC	0.384
GTAATTTA	0.109
TCTAGGAA	0.105
ACGTCCTA	0.0954
AGCAGCCC	0.2

Sequence	PBM E-score
CCCGCTTA	0.161
AAGGAACC	0.285
CGGAACCC	0.348
AGCGTCAA	0.0252
AGAAGCCC	0.386
TGCGTCCA	0.0639
CTGGATTA	0.246
GGACGTCA	-0.115
ATTTATGC	0.0089
AGGGCACC	0.13
ATAGCCAG	0.0137
CCTTCCAA	-0.0431
GAGGAATC	0.345
ATAGAGGC	0.174
CGAAGCCA	0.272
AAGCAGAT	-0.03
CTGATCTC	-0.125
ATAGCTTC	0.249
AGGATCCC	0.379
GGGTTCCA	0.419
ATGGGTGG	-0.0217
ATCCCCGA	0.0266
AGTCCGTG	-0.0968
AGGATCCT	0.301
AAAGTCTT	-0.247
CTCAGAAA	-0.133

Sequence	PBM E-score
GGACTGGA	-0.0243
GAGGAAAC	-0.104
AAGAACCT	0.2
ATAGCACC	0.159
CATTGAAG	-0.12
CAAGAGAA	0.0254
TCAGCCAA	-0.102
CGCATCTA	0.204
GTTCATCA	0.108
ACGGAAGC	0.344
ATGGCCCG	-0.309
AAGCACCG	0.0663
ATCGAGCG	-0.167
CCAGAATC	0.245
GTTACCCA	-0.141
AAGGTTGT	0.0394
TGGCGCAA	-0.0289
AAGCATCA	-0.0253
AGTGGTGC	0.305
CACCAAGG	0.0974

Source: the supplement of paper PMC3334620
